From PubChem
USP2a block: inhibitors of human ubiquitin-specific protease USP2a. O75604. AID 463254. Potency, µM (doses to about 38.3 µM), without a hit: top-dose activity change, negative = inhibition, actives largely listed as inhibitors. 330,000 compounds, 0.01% hits. USP2 core, Ub-CHOP2 coupled fluorogenic reporter, 485/531;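 note: potency is the fitted concentration of half-maximal effect; plate controls were DMSO wells for no effect and full inhibition by NEM control for full effect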
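Deubiquitinase activity read as fluorescence (485/531 nm) after Ub-CHOP2 cleavage activates the enterokinase reporter on its substrate; USP2 core 10nM, Ub-CHOP2 and substrate 25nM each, 30min compound preincubation then 60min RT; data normalized to NEM, curves fitted.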
PI4K2A block: PI4K2A (human) kinase inhibition; 420,000 compounds, 0.13% hits; purified PI4K2A, ADP-Glo luminescence, 1 h; hits give low values; activity change, negative = inhibition, % at 76.9 µM; in the data active = activity change below about -50%; inconclusive = mostly about -30% to -49%;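 note: -100% = wells without enzyme as full effect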
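In this quantitative HTS, ADP production by PI4K2A was quantified luminescently after 1 h at ambient temperature; 100 microM adenosine served as plate-quality control.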
Eya2 phos inh: inhibitors of human Eya2 phosphatase activity. O00167. recombinant Eya2, OMFP fluorescence dephosphorylation (OMFP is methylfluorescein phosphate). Potency, µM (top dose mostly 76.9 µM), without a hit: at the highest dose activity, negative = inhibition, most hits filed as inhibitors. 330,000 compounds, 0.006% hits. AID 488837; note: potency is the fitted concentration of half-maximal effect
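Eya2 (0.2 uM) preincubated 10 min at ambient with compound, then OMFP substrate added at 50 uM; 10 min reaction in 50 mM HEPES pH 7.5, 50 mM NaCl, 5 uM MgCl2, 0.05% BSA, 1 mM DTT. Fluorescence read at Ex 485/Em 525 nm.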
GALK inh: inhibitors of human galactokinase; 270,000 compounds, 0.007% hits; Potency, µM (highest dose often 57.5 µM), inactives show at the highest dose activity change, negative = inhibition, hits mostly inhibitors; Purified GALK, Kinase-Glo residual ATP luminescence; P51570; note: potency is the fitted concentration of half-maximal effect
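ATP-depletion format; final 35 uM ATP, 100 uM D-galactose, 5 nM enzyme; pH 8.0 HEPES/Mg2+ buffer; 60 min RT; luminescence read 10 min after detection reagent.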
Coupling enz: inhibits coupling enzyme system, counter-screen for aldolase hits; coupling enzyme system counterscreen, AmpLite Red fluorescence; activity change, negative = inhibition, % at 58.2 µM, hits read low; 290,000 compounds, 0.67% hits; in the data active = activity change below about -30%
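Final compound at 57.5 uM, incubated 10 min at RT with coupling enzyme reagent (glyceraldehyde-3-phosphate), then 20 min with substrate and AmpLite Red detection. Fluorescence read at 525/598 nm; tests interference with the coupling assay, not aldolase inhibition.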
USP1 inh: blocks the human USP1/UAF1 deubiquitinase complex. 390,000 compounds, 0.23% hits. Potency, µM (highest dose often 57.1 µM), for the others: at the highest dose activity change, negative = inhibition, most hits filed as inhibitors. recombinant USP1/UAF1, Ub-Rhodamine cleavage fluorescence. AID 743255. O94782; note: potency is the fitted concentration of half-maximal effect; nearly all actives have a fitted effect of over 60% in size
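Step one: compound is pinned into 1nM USP1/UAF1 in HEPES pH 7.8 buffer with TCEP. Step two: 15 min room-temperature incubation. Step three: Ub-Rho (150nM final) starts cleavage, tracked by fluorescence over six one-minute reads.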
* marks the source's active call; other numbers are inactive results; ? = inconclusive; . = no result shown; ! = a repeat was not active. The list is not random: actives were taken first. Their share in the collection is about 0.71%. Unless noted, calls come from the whole dose curve; as a rule, active = well fitted curve in the direction sought with a large enough effect; inconclusive = small, poorly fitted or top-dose-only effect, or another doubt; inactive = no such curve, though single readings can be large; an effect the other way counts as inactive or inconclusive. Unless noted, % is set by controls: 0 for no effect and ±100 for the full control effect.

SMILES	USP2a block	PI4K2A block	Eya2 phos inh	GALK inh	Coupling enz	USP1 inh
COC(=O)[C@]12C[C@H](CC(=O)NCCc3ccccc3OC)C(=O)N(Cc3ccc(Cl)cc3Cl)C1=C[C@H](C(C)(C)C)O[C@@H]2C	.	-7.3	.	.	.	.
OCCCNC(=S)Nc1ccc2nc(-c3ccccn3)c(-c3ccccn3)nc2c1	-1.0%	-2.8	2.7%	-0.8%	-33.5*	-12.6%
Oc1c(Br)cc(Br)cc1CNc1cnc2ccccc2c1	-17.3%	-2.2	-6.2%	6.0%	-3.4	-9.9%
O=S1(=O)N=C(N/N=C/c2ccccn2)c2ccccc21	2.5%	-7.5	-6.9%	0.1%	-32.1*	0.5%
Cc1ccc2c(c1)c1c3n2CCN(C(=O)C2CC2)C3CCC1 (centres undefined)	-0.4%	0.6	-22.0%	1.7%	-36.4*	-21.2%
CC(Nc1cc(N2CCN(S(C)(=O)=O)CC2)ccc1[N+](=O)[O-])c1ccccc1 (centres undefined)	-3.3%	-1.8	0.4%	0.7%	-19.0	-21.9%
CN(C)c1ccc(NC2=C([N+](=O)[O-])CS(=O)(=O)C2)cc1	-1.4%	-63.1*	-3.2%	-2.8%	-23.6	-8.2%
CO[C@H]1COC(=O)[C@H]2CCCN2C(=O)C/C=C\[C@@H](C)[C@H](OC)COC(=O)C/C=C\[C@@H]1C	.	.	.	.	-0.4	.
COC(=O)c1cc(-c2ccc(C(C)=O)cc2)c(=O)n2c1CCC2	.	4.5	.	.	.	.
CCOC(=O)Cc1csc(NC(=O)c2c(C)noc2C)n1	.	0.6	.	.	.	-6.1%
COc1ccc(/C=N/Nc2cc(N3CCCC3)nc(N3CCCC3)n2)cc1	-1.9%	-1.0	-11.5%	-2.1%	-40.4*	?
CCN(CC)c1ccc(C(=C2C=CC(=[N+](CC)CC)C=C2)c2ccc(N(CC)CC)cc2)cc1	.	-70.7*	.	.	.	?
CCN(CC)C(=O)c1cccc2c1C(=O)c1ccccc1-2	3.9%	4.8	7.1%	0.2%	2.5	-23.7%
CCOc1c(N2CCOCC2)cnn(C)c1=O	.	-1.3	.	.	.	.
COc1ccc(NC(=O)CN2c3cccc4cccc(c34)S2(=O)=O)cc1	1.4%	5.9	-19.0%	-1.7%	-30.9*	-24.2%
CC1(OC(=O)C2CCCC2)C(=O)C=C2C=C(c3ccsc3)N(C3CCCC3)C=C2C1=O (centres undefined)	0.0%	-11.0	6.9%	-1.0%	-31.9*!	?
CO[C@@]1(NC(=O)C(C(=O)O)c2ccc(O)cc2)C(=O)N2C(C(=O)O)=C(CSc3nnnn3C)CO[C@@H]21 (some centres undefined)	.	-1.5	.	.	.	.
Cc1ccc(CNc2ccc3c(c2)OCO3)cc1	.	-9.4	.	2.3%	-36.6*	28.2µM*
Cc1cccc(NC(=O)Cn2c(=O)ccc3cc(S(=O)(=O)N4CCCC4)ccc32)c1C	.	-3.0	.	.	.	-29.9%
CC(=O)Oc1cc(-c2coc3cc(OC(C)=O)c(OC(C)=O)c(OC(C)=O)c3c2=O)cc(OC(C)=O)c1OC(C)=O	.	.	.	.	-51.2*	.
Clc1ccccc1-c1cncnc1NCCN1CCOCC1	.	.	.	.	0.1	.
O=S(=O)(c1ccccc1)N1CCN=C1SCc1ccccc1Cl	-0.5%	3.3	-2.5%	-0.3%	-40.0*	-17.7%
C#CCOCCOCCOCCNc1nc(N2CCN(C(=O)CCCCCCCCCCNC(=O)[C@H](CCCCN)n3cc(C[C@@H](C)CC)nn3)CC2)nc(N2CCN(C(=O)CCCCCCCCCCNC(=O)[C@H](CCCN=C(N)N)n3cc(C[C@@H](C)CC)nn3)CC2)n1	10µM*	-2.6	?	.	.	?
CC(C)[C@@H](CC(=O)N[C@@H]1CCNC[C@H]1C(=O)N[C@H](CC(=O)N[C@@H](CCC(=O)O)CC(=O)O)Cc1c[nH]c2ccccc12)NC(=O)C[C@H](CO)NC(=O)[C@@H]1CCCC[C@H]1N	.	.	.	.	1.6	.
